Experimental data reported in PubChem BioAssay (NCI).
Compounds without any hit were thinned out: in the full panel of roughly 79,000, 15% have a hit. Rule as the data show it: active = growth inhibition above about 70%; inactive = the rest.

Assays:
[1] = NCI Yeast Anticancer Drug Screen. Data for the rad50 strain (AID 155);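 also: 0% = growth of vehicle-only cultures of the same strain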; conditions: S. cerevisiae rad50 strain growth inhibition; at 50.0 µM; stronger effect = higher value
In short: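 DNA repair mutant yeast, compound exposure, growth read-out; inhibition is taken relative to vehicle.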

[2] = NCI Yeast Anticancer Drug Screen. Data for the mec2-1 strain (AID 157); conditions: S. cerevisiae mec2-1 strain, at 50.0 µM, stronger effect = higher value
In short: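 Mutant yeast (mec2-1) grown with compound; growth inhibition relative to vehicle control reported.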

[3] = NCI Yeast Anticancer Drug Screen. Data for the sgs1 mgt1 strain (AID 161);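 also: 0% = growth of cultures given vehicle only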; conditions: S. cerevisiae sgs1 mgt1 strain, at 50.0 µM, stronger effect = higher value
In short: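 This yeast growth screen uses a strain with defined DNA-repair lesions; compound-treated growth is compared with vehicle-treated growth.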

[4] = NCI Yeast Anticancer Drug Screen. Data for the cln2 rad14 strain (AID 165);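 also: 0% = growth equal to vehicle treated cultures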; conditions: S. cerevisiae cln2 rad14 strain, at 50.0 µM, stronger effect = higher value
In short: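 Readout is yeast growth inhibition versus vehicle-treated controls, using a strain with cln2 and rad14 alterations exposed to compound.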

[5] = NCI Yeast Anticancer Drug Screen. Data for the bub3 strain (AID 167); conditions: S. cerevisiae bub3 mutant strain, at 50.0 µM, stronger effect = higher value
In short: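 In this screen, a yeast mutant lacking normal mitotic checkpoint function is challenged with compound. Relative growth versus vehicle gives the inhibition value.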

[6] = NCI Yeast Anticancer Drug Screen. Data for the mlh1 rad18 strain (AID 175); conditions: S. cerevisiae mlh1 rad18 strain growth inhibition; at 50.0 µM; stronger effect = higher value
In short: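 Genetically defined yeast (DNA repair-deficient) exposed to compounds; growth inhibition determined relative to vehicle.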

Measured: growth inhibition

C(=C\c1ncc(-c2ccccc2)cc1-c1ccccc1)/c1ccccc1
inactive: [1] -12.3% | [2] -20.8% | [3] 5.8% | [4] -6.8% | [5] 0.75% | [6] -1.9%

CC(=O)OCC1OC(Sc2cccc3ccccc23)C(OC(C)=O)C(OC(C)=O)C1OC(C)=O (stereo unspecified)
inactive: [1] -16.8% | [2] -5.8% | [3] -4.75% | [4] -20.8% | [5] 0% | [6] 3.4%

Clc1ccc(-c2nnc3c4ccccc4ccn23)cc1
inactive: [1] 14.5% | [2] -11.1% | [3] -5.1% | [4] 9.55% | [5] -3.95% | [6] 1%

CC1CC2=C(C(=O)c3ccccc3C2=O)C(C)O1 (stereo unspecified)
inactive: [1] 3.15% | [2] -29.5% | [3] -4.4% | [4] -31.7% | [5] 41.5% | [6] 9.1%

COc1ccc(C(=O)c2ccc(Cl)s2)cc1
inactive: [1] 8.4% | [2] -4.85% | [3] 22.4% | [4] -13.2% | [5] 21% | [6] 5.1%

C=C1OC(C2CCCCC2)=C(C(=O)OCC)C1C (stereo unspecified)
inactive: [1] -9.6% | [2] -17.2% | [3] -39% | [4] -21.1% | [5] 1.9% | [6] -9.45%

CC(CO)CCNc1ncnc2c1ncn2CCC#N (stereo unspecified)
inactive: [1] -9.3% | [2] 10.1% | [3] -46.5% | [4] -19.9% | [5] 6.95% | [6] -13.4%

Cc1c(Cl)cccc1NC(=O)Sc1ccc(C(C)(C)C)cc1
inactive: [1] 21.1% | [2] 11.4% | [3] 12.5% | [4] 19.1% | [5] 11.4% | [6] 15.5%

C=C(C)CS(=O)(=O)O
inactive: [1] -0.15% | [2] 3.45% | [3] 1.85% | [4] -13.1% | [5] 3.35% | [6] 1.65%

O=C(NNc1nc(N2CCOCC2)nc(N2CCOCC2)n1)c1ccccc1
inactive: [1] 16.6% | [2] 5.15% | [3] 10.9% | [4] 15.3% | [5] -5.05% | [6] -4.3%

CCOC(=O)C(CC(c1ccc2c(c1)OCO2)C(C(=O)OCC)[N+](=O)[O-])C(=O)OCC (stereo unspecified)
inactive: [1] 61.2% | [2] 23.9% | [3] 58.6% | [4] 27.3% | [5] 15.6% | [6] 39.3%

N#C/C(=C\NC(=S)NCc1ccccc1)c1nc2ccccc2s1
inactive: [1] 54.1% | [2] 32.4% | [3] 53.5% | [4] 43.3% | [5] 30.5% | [6] 61.5%

CN(C)CCOC(=O)Nc1ccccc1C(F)(F)F
inactive: [1] 16.1% | [2] -8.1% | [3] 17.1% | [4] 21.8% | [5] 19.8% | [6] 12.2%

COC1/C=C\OC2(C)Oc3c(C)c(O)c4c(O)c(c(CN(C)C)c(O)c4c3C2=O)NC(=O)/C(C)=C\C=C/C(C)C(O)C(C)C(O)C(C)C(OC(C)=O)C1C (stereo unspecified)
inactive: [1] 50.5% | [2] -3.1% | [3] -16.7% | [4] 28.2% | [5] -29.9% | [6] -6.45%

CCCCCCCCCCCCCCCCCCCCCC(C)C
inactive: [1] -8% | [2] 0.8% | [3] -10.9% | [4] -8.6% | [5] -7.55% | [6] -31.4%

NC(=O)c1ccccc1OCC(=O)O
inactive: [1] 6.65% | [2] -1.2% | [3] 4.2% | [4] 15.8% | [5] -6.45% | [6] 19.1%

O=S1(=O)CS/C(=N/C(=S)N(Cc2ccccc2)Cc2ccccc2)N1c1ccccc1
inactive: [1] 43% | [2] 14% | [3] 35.1% | [4] 24.8% | [5] -3.85% | [6] 29.6%

CC(=O)NCc1cccc([N+](=O)[O-])c1
inactive: [1] 18.4% | [2] -12.9% | [3] 27.3% | [4] 2.45% | [5] 17.7% | [6] 13.2%

Brc1cc2ccccc2nc1-c1ccccc1
inactive: [1] -2.3% | [2] -7.95% | [3] 1% | [4] -23.4% | [5] 5.05% | [6] 10.1%

CCCCC[N+]1([O-])CCOCC1
inactive: [1] 4.05% | [2] -4.1% | [3] -7.1% | [4] -24.4% | [5] -3.1% | [6] 1.05%

COC(=O)c1cc([N+](=O)[O-])cc2ccccc12
inactive: [1] 35.8% | [2] -24.6% | [3] 19.1% | [4] 11.3% | [5] 23.1% | [6] 0.65%

O=C(O)C=C1CCCCC1
inactive: [1] 4.35% | [2] -4.2% | [3] 20% | [4] 10.4% | [5] 11.9% | [6] -1.1%

[O-]C(=N/C(=N/[n+]1ccccc1)c1ccccc1)c1ccccc1
inactive: [1] 12.2% | [2] 10.9% | [3] 4.2% | [4] -9% | [5] -4.05% | [6] 2%

Cc1ccc2[nH]c(=O)cc(C(F)(F)F)c2c1
inactive: [1] 13.2% | [2] 6.35% | [3] 5.4% | [4] -2.1% | [5] -15.2% | [6] 21.7%

CCN(CC)C(=O)Cc1[nH][nH]c(=O)c1C(=O)N(CC)CC
inactive: [1] -31.9% | [2] 2.45% | [3] -42.9% | [4] -7.6% | [5] -28.6% | [6] -41.3%

CCC/C=N/Nc1ccc([N+](=O)[O-])cc1[N+](=O)[O-]
inactive: [1] -11.3% | [2] -9.95% | [3] 0.3% | [4] -12.5% | [5] 0.9% | [6] -16.1%

COc1ccc(-c2nnc(CCCCCCCCc3nnc(-c4ccc(OC)cc4)n3N)n2N)cc1
inactive: [1] -8.05% | [2] -23.9% | [3] -9.45% | [4] 0.8% | [5] -2.7% | [6] -1%

CCN(CC)C(=O)Cc1ccc2c3c(cccc13)CC2
inactive: [1] -2.45% | [2] -2.05% | [3] -1.75% | [4] -0.75% | [5] 1.6% | [6] 11.6%

O=[N+]([O-])c1ccc(N/N=C/c2ccccc2Cl)c([N+](=O)[O-])c1
inactive: [1] 15.3% | [2] -9.55% | [3] -1.15% | [4] -22.4% | [5] 9.75% | [6] 27.3%

N#CCCc1ccc[nH]1
inactive: [1] -15.8% | [2] -8.45% | [3] -7.95% | [4] 10.6% | [5] 5.6% | [6] -5.85%

CC(=O)c1sc(Nc2nnc(-c3ccc(-c4nnc(Nc5nc(C)c(C(C)=O)s5)o4)cc3)o2)nc1C
inactive: [1] 3.15% | [2] -14.3% | [3] -25% | [4] 6.4% | [5] -3.05% | [6] 3.05%

COc1cc(N)c2c(c1)SC(c1ccccc1)C(=O)N2 (stereo unspecified)
inactive: [1] -23.6% | [2] 4.25% | [3] 1% | [4] 14.1% | [5] 32.6% | [6] 15.7%

CN(C)C(=S)/N=c1\ss/c(=N\C(=S)N(C)C)n1C1CCCCC1
inactive: [1] 15% | [2] 9.35% | [3] 13.4% | [4] -23.1% | [5] -18.6% | [6] 22.2%

N#C/C(=C\c1ccco1)C(=O)Nc1ccc(Br)cc1
inactive: [1] 27.9% | [2] -3.75% | [3] 1.65% | [4] -35.8% | [5] 9.1% | [6] 23.8%

CC(c1ccc([N+](=O)[O-])cc1)n1cnc2c(N(CCO)CCO)ncnc21 (stereo unspecified)
inactive: [1] 6.3% | [2] -1.15% | [3] -13.7% | [4] -3.7% | [5] -12.2% | [6] -0.5%

COc1ccc(Cc2ccc(Cl)cc2)c(OC)c1
inactive: [1] 3.3% | [2] 2.25% | [3] 19.8% | [4] 15.2% | [5] -12.2% | [6] -5.15%

CCCCNC(=O)Nc1cccc(C)c1C
inactive: [1] -4.2% | [2] -7.9% | [3] 0.75% | [4] -25.8% | [5] 0.55% | [6] 6.35%

Clc1ccc(/C=N/N2CCN(/N=C/c3ccc(Cl)cc3)CC2)cc1
inactive: [1] -3.1% | [2] -10.3% | [3] -0.2% | [4] -5.35% | [5] 13.2% | [6] -15%

COc1cc(Br)c(C=O)cc1OC
inactive: [1] 10.5% | [2] 22.9% | [3] 13.6% | [4] -16.1% | [5] 2.95% | [6] 5.5%

C=C1SC(=Nc2ccc(Cl)cc2)N(c2nc(Cl)nc(Cl)n2)C12CCCCC2
inactive: [1] -16.4% | [2] -21.1% | [3] 19.4% | [4] 14% | [5] 10.2% | [6] 20.6%

C=C1C(=O)O[C@H]2C[C@@H]1C(=O)C/C(C)=C/CC/C(C)=C/CC[C@@]2(C)OCSC
inactive: [1] 18.9% | [2] -5% | [3] 39% | [4] 26.9% | [5] 9.85% | [6] 13.7%
